This is one part of a sample in which hits are shown more often than they occur.
Marburg entry inh – Marburg virus entry inhibition; Marburg virus pseudotyped entry inhibition, cell reporter; Potency, µM (top dose mostly 37.8 µM), inactives show at the highest dose activity change, negative = inhibition, hits mostly inhibitors; actives 1.8% (n = 300,000); calls by dose curve; tested in HEK293 cells; further: potency means the concentration at half of the fitted maximal effect; on the % scale 0 is the no-effect control and ±100 the full control effect
CHX counter – counter-screen for Shiga toxin inhibitors: cycloheximide protein synthesis inhibition; max response, %; actives 12% (n = 300,000); cell reporter, cycloheximide protein synthesis inhibition counterscreen; in the data active means max response mostly above about 13%, no sharp cut-off; inactive means mostly below about 14%; further: read at 38.3 µM for the half of the compounds with a filed dose; 0% is about no effect
Lassa entry inh – inhibitors of Lassa virus binding or cell entry | AID 540256 | Potency, µM (top dose mostly 37.9 µM), inactives show at the top dose activity change, negative = inhibition, most hits filed as inhibitors | Lassa virus pseudotype entry inhibition, cell reporter | actives 1.2% (n = 300,000); calls by dose curve; tested in HEK293 cells; further: potency means the concentration at half of the fitted maximal effect; on the % scale 0 is the no-effect control and ±100 the full control effect; nearly all actives have a fitted effect of over 50% in size
Vaccinia mCherry – vaccinia inhibition (mCherry reporter); Vaccinia virus mCherry reporter infection, fluorescence; Potency, µM (series often up to 36.5 µM), without a hit: at the top dose activity change, negative = inhibition, usual class: inhibitors; actives 0.63% (n = 310,000); calls by dose curve; tested in A549 cells; further: potency means the concentration at half of the fitted maximal effect; on the % scale 0 is the no-effect control and ±100 the full control effect; nearly all actives have a fitted effect of over 35% in size
Shiga inhibitor – Shiga toxin inhibition; Vero cells, Shiga toxin protein synthesis inhibition reporter; inhibition, % at 38.7 µM; actives 9.2% (n = 290,000); in the data active means inhibition mostly above about 28%, no sharp cut-off; inactive means mostly below about 43%; further: 0% is about no effect
VACV Venus inh – vaccinia inhibition (Venus reporter); Vaccinia virus Venus reporter expression, fluorescence; Potency, µM (series often up to 36.5 µM), inactives show at the top dose activity change, negative = inhibition, usual class: inhibitors; actives 0.46% (n = 330,000); calls by dose curve; tested in A549 cells; further: potency means the concentration at half of the fitted maximal effect; on the % scale 0 is the no-effect control and ±100 the full control effect; nearly all actives have a fitted effect of over 30% in size
The depositor's hits bear a star; i = inactive; ? = inconclusive; / = not tested or not shown; + = active, no number; [ ] = dose if it differs, or a comment.

SMILES	Marburg entry inh	CHX counter	Lassa entry inh	Vaccinia mCherry	Shiga inhibitor	VACV Venus inh
C[C@@H]1CC[C@H]2C(=O)N3[C@@H](CC[C@@H](C)[C@@H]3c3ccc(-c4ccco4)cc3)C(=O)N2[C@@H]1c1ccc(-c2ccco2)cc1	-2%[14.2 µM]	/	?	/	/	/
Cn1nnc2cc(C(=O)Nc3ccc4ccccc4c3)ccc21	-15%[46.1 µM]	36*	13%	i	108*	8%
Oc1ccc(N=Nc2n[nH]c(-c3ccccc3)n2)cc1	?	32*	?	-13%	89*	-13%
CC(=O)Nc1ccc(CNc2nc(NC(C)C)nc3cc(-c4ccccc4)sc23)cc1	/	/	/	?	/	11µM*
CC(=O)NC(Cc1ccc([N+](=O)[O-])cc1)C(=O)NCC(N)C(=O)c1ccccc1 (configuration not stated)	/	/	/	i	/	-19%
Cc1onc(-c2ccc3c(c2)OCO3)c1-c1ccc2[nH]ccc2c1	/	3	/	?	22*	?
Cc1ccnc(NC(=O)CCNC(=O)c2ccc(Cl)cc2)c1	/	-1	/	/	-14	/
Cc1ccc(F)cc1NCC(=O)Nc1ccc(Br)cc1	?	31*	22%	-18%	58*	-11%
COc1cccc(C(=O)C2CCCN(Cc3ccc(OC)c(Cn4cncn4)c3)C2)c1 (configuration not stated)	?	-3	-15%	?	20	-18%
Cc1cc(-c2nnco2)c(C)n1-c1ccccc1	?	37*	1%	/	63	-14%
NS(=O)(=O)c1cccc(-n2cnnn2)c1	-9%[46.1 µM]	-1	18%	-12%	-9	-9%
COc1cccc2cc(C(=O)N3CCN(c4ncccn4)CC3)c(=O)oc12	2%	14*	15%	-8%	15	3%
COc1ccccc1CNC(=O)CCc1c(C)c2cc3c(C)coc3cc2oc1=O	3%[46.1 µM]	/	-24%[46.1 µM]	-7%	/	5%
CCC(Oc1ccccc1)C(=O)Nc1ccccc1OCc1cc(=O)n2ccccc2n1 (configuration not stated)	/	/	15%[46.1 µM]	-10%	/	-21%
COc1cn(CC(=O)Nc2cc(C)cc(C)c2)c(CN2CCCCC2)cc1=O	/	/	0%[46.1 µM]	i	/	-10%
O=C(O)c1cc2c(s1)CCCC2	4%	-3	-16%	/	-2	?
COc1ccc(-c2ccc(-c3cc(=O)oc4cc(OC)c(OC)c(OC)c34)cc2)cc1F	/	30*	/	-5%	79*	-13%
CC(C)c1ccccc1OCCCCCN1CCOCC1	?	/	2%	-4%[7.34 µM]	/	-2%[7.34 µM]
COc1ccc(C(=O)N/N=C(\C)c2ccc3c(c2)C2C=CCC2C(c2ccccc2)N3)cc1 (configuration not stated)	-5%	20*	?	-14%	31	-19%
C=CCn1c(CCNC(=O)c2cccs2)nnc1SCC(=O)c1ccc(Br)cc1	?	-2	24%	/	-14	/
COc1cc(NC(=S)NC(C)=O)ccc1NC(=O)C(C)C	21%	25*	-2%	/	61*	/
Cn1c(SCn2nnc3ccccc3c2=O)nc2ccccc2c1=O	/	0	/	/	-2	/
COc1cc(CNC(C)(C)CO)cc(Br)c1OCc1ccc(Cl)cc1Cl	13µM*	-5	?	?	-3	?
CCOC(=O)c1c(NC(=O)c2ccc(S(=O)(=O)N(CC(C)C)CC(C)C)cc2)sc2c1CCN(CC)C2	/	/	?	-1%	/	-12%
O=C(N/N=C/c1ccc[nH]1)c1ccccc1OCc1ccccc1Cl	-6%[46.1 µM]	15*	21%	-16%	11	-10%
SMILES	Marburg entry inh	CHX counter	Lassa entry inh	Vaccinia mCherry	Shiga inhibitor	VACV Venus inh
COc1ccc(Cn2c(O)c(C=Nc3ccc(C)cc3)c3ccccc3c2=O)cc1	14%	-1	6%	-10%	-3	24%
Cc1ccc(-c2cc(Cc3ccc(F)cc3)c(=O)[nH]n2)cc1	/	20*	/	/	29	/
NC(=O)c1c(NC(=S)Nc2ccccc2)sc2c1CCCC2	?	7	-29%	0%	36	-2%
CC1CN(CC(=O)NCCC2COc3ccccc3O2)Cc2cc(Cl)ccc2O1 (configuration not stated)	/	/	/	-7%	/	-3%
O=Cc1cn(Cc2cccc([N+](=O)[O-])c2)c2ccccc12	0.82µM*	-1	0.63µM*	i	-11	-7%
O=c1c2cc([N+](=O)[O-])ccc2nc2n1CCCC2	?	-1	?	-11%	-5	-4%
COc1ccc2c(c1)c(=O)c(C(=O)c1ccccc1)cn2CC(=O)Nc1ccc2c(c1)OCO2	0%[46.1 µM]	/	1%[46.1 µM]	-4%	/	-5%
O=c1c2ccccc2nnn1CSc1nnc(-c2cccs2)n1Cc1ccccc1	0.82µM*	-3	?	/	-30	/
COc1ccc(-c2c(C)c3cc(O)ccc3oc2=O)cc1	20%[46.1 µM]	18*	3%[46.1 µM]	-25%	24	-25%
O=C(CC1SCCNC1=O)Nc1cccc(Cl)c1 (configuration not stated)	?	17*	6%	/	39*	/
CCN1C(=NCc2ccco2)N[C@@H](CCc2ccccc2)[C@H](C(=O)OC)[C@H]1C	33%[14.2 µM]	/	?	/	/	/
C=CCOc1cccn2c(N(C=O)Cc3ccccc3)c(CC)nc12	/	/	/	i	/	-3%
O=C(NC1CCCCC1)Oc1cc2oc(=O)sc2cc1Cl	-1%[46.1 µM]	16*	2%[46.1 µM]	-21%	34	-6%
Clc1ccc(C(c2ccccc2)N2CCNCC2)cc1 (configuration not stated)	?	-6	-13%	/	-14	/
COc1ccc(N2CCN(C(=O)c3ccccc3NS(=O)(=O)c3ccccc3)CC2)cc1	-29%	7	4%	-12%	-4	-11%
CC(=O)OCC[C@H](NS(=O)(=O)OCC(Cl)(Cl)Cl)c1ccccc1	/	-3	/	-32%	-12	-9%
CC(=O)Nc1ccc(C(=O)CSc2nnnn2C)cc1	17%[46.1 µM]	-1	19%	12%	-3	-12%
COCCCNC(=O)CCCN1C(=O)CCn2nc(-c3cccn3C)cc21	/	/	3%[46.1 µM]	-6%	/	3%
CC1=Nc2cc(C(=O)NC(C)C)ccc2Sc2ccc(C)cc21	?	/	3%[46.1 µM]	-30%[7.34 µM]	/	-21%[7.34 µM]
O=C(CN1CCC(NC(=O)c2ccccc2Cl)CC1)NCc1ccccc1	5%[46.1 µM]	-4	-10%	i	11	0%
Cc1ccc(/C=N/n2cnc3sc(-c4ccccc4)cc3c2=O)o1	-4%	24*	-1%	i	47*	-9%
O=C(Nc1c(C(=O)N2CCN(c3ccc(F)cc3)CC2)oc2ccccc12)c1c(F)cccc1F	/	/	0%[46.1 µM]	-17%	/	-5%
O=C(NCC1CCCO1)c1cc2c(s1)CCC2 (configuration not stated)	/	52*	/	/	89*	/
COc1ccc2c(c1)O[C@H](c1ccc3c(c1)OCO3)[C@@H](OC(=O)NCc1ccc3c(c1)OCO3)C2=O	0%[14.2 µM]	/	/	/	/	/
O=C(O)C[C@H](SCc1ccc(C(=O)O)o1)C(=O)O	0%	/	/	/	/	/

Screening data as filed in PubChem BioAssay.
